Measurements taken from PubChem BioAssay (NCI).
“And” between values parts separate entries of the source, which are not always exact repeats. Equal entries are not always repeated. This is part of a sample that, as a whole, favours compounds with a hit. Of some 79,000 tested, about 15% had one in any assay. A structure can be active in one record and inactive in another. The source made the active and inactive calls. No stated cut-off is given here; in the data, active means growth inhibition above about 70%; inactive means the rest.

How the values were obtained:
[1] = NCI Yeast Anticancer Drug Screen. Data for the rad50 strain (AID 155);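 further: 0% = growth of vehicle-only cultures of the same strain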; details: S. cerevisiae rad50 strain growth inhibition, stronger effect = higher value
Summary of the method: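 Inhibition values express reduced yeast growth in compound-treated cultures relative to vehicle-treated controls.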

[2] = NCI Yeast Anticancer Drug Screen. Data for the mec2-1 strain (AID 157); details: S. cerevisiae mec2-1 strain, stronger effect = higher value
Summary of the method: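 Strain: mec2-1 (DNA repair/cell cycle alteration). Compound exposure, then growth measured; inhibition expressed relative to vehicle.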

[3] = NCI Yeast Anticancer Drug Screen. Data for the sgs1 mgt1 strain (AID 161);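 further: 0% = growth of cultures given vehicle only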; details: S. cerevisiae sgs1 mgt1 strain, stronger effect = higher value
Summary of the method: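 Test agents were incubated with a DNA-repair-mutant yeast strain. Growth was then read and compared against vehicle-treated controls.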

[4] = NCI Yeast Anticancer Drug Screen. Data for the cln2 rad14 strain (AID 165);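 further: 0% = growth equal to vehicle treated cultures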; details: S. cerevisiae cln2 rad14 strain, stronger effect = higher value
Summary of the method: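 Compounds are applied to the cln2 rad14 yeast strain, and growth is then compared with that of vehicle-treated cultures to give inhibition.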

[5] = NCI Yeast Anticancer Drug Screen. Data for the bub3 strain (AID 167); details: S. cerevisiae bub3 mutant strain, stronger effect = higher value
Summary of the method: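 Steps: expose the mutant yeast strain to compound; grow alongside vehicle-treated cultures; measure growth; express inhibition against the vehicle cultures.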

[6] = NCI Yeast Anticancer Drug Screen. Data for the mlh1 rad18 strain (AID 175); details: S. cerevisiae mlh1 rad18 strain growth inhibition, stronger effect = higher value
Summary of the method: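 Read-out is yeast growth inhibition, calculated against vehicle-only controls. The compound was applied to a strain engineered with DNA damage repair alterations.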

[7] = at 5.0 µM (retest, dose inferred, filed as 0.5)
[8] = at 50.0 µM (retest, dose inferred, filed as 5.0)

SMILES	growth inhibition [1, 7]	growth inhibition [1, 8]	growth inhibition ([1]; at 50.0 µM)	growth inhibition [2, 7]	growth inhibition [2, 8]	growth inhibition ([2]; at 50.0 µM)	growth inhibition [3, 7]	growth inhibition [3, 8]	growth inhibition ([3]; at 50.0 µM)	growth inhibition [4, 7]	growth inhibition [4, 8]	growth inhibition ([4]; at 50.0 µM)	growth inhibition [5, 7]	growth inhibition [5, 8]	growth inhibition ([5]; at 50.0 µM)	growth inhibition [6, 7]	growth inhibition [6, 8]	growth inhibition ([6]; at 50.0 µM)
O=C1COC(=O)/C1=C/c1ccc2c(c1)OCO2	12% (inactive) and 15% (inactive)	78% (active) and 86% (active)	76.6% (active) and 77.4% (active)	16% (inactive) and 26% (inactive)	84% (active) and 90% (active)	64.1% (inactive) and 84.5% (active)	18% (inactive)	69% (inactive) and 93% (active)	78.5% (active) and 86.4% (active)	4% (inactive) and 15% (inactive)	71% (active) and 61% (inactive)	56% (inactive) and 54.6% (inactive)	2% (inactive) and 4% (inactive)	82% (active) and 89% (active)	65.5% (inactive) and 88% (active)	9% (inactive) and 14% (inactive)	81% (active)	93.2% (active) and 95.1% (active)
O=C1C=CC(=O)c2c1ccc1c3ccccc3n(Cc3ccccc3)c21	27% (inactive)	84% (active)	73% (active)	38% (inactive)	90% (active)	71.2% (active)	41% (inactive)	90% (active)	59% (inactive)	19% (inactive)	49% (inactive)	38% (inactive)	52% (inactive)	92% (active)	76% (active)	47% (inactive)	90% (active)	25.1% (inactive)
CC(=O)NC1C(O)OC(CO)C(OC2OC(CO)C(O)C(O)C2NC(=O)NCCCCCCNC(=O)n2cc(F)c(=O)[nH]c2=O)C1O (configuration not stated)	3% (inactive) and 85% (active)	58% (inactive) and 98% (active)	43.1% (inactive) and 91.9% (active)	-5% (inactive) and 78% (active)	70% (active) and 99% (active)	72.2% (active) and 93.5% (active)	7% (inactive) and 93% (active)	81% (active) and 98% (active)	78.8% (active) and 88.5% (active)	8% (inactive) and 52% (inactive)	20% (inactive) and 98% (active)	24.8% (inactive) and 63.7% (inactive)	5% (inactive) and 46% (inactive)	19% (inactive) and 99% (active)	25.2% (inactive) and 75.5% (active)	4% (inactive) and 87% (active)	48% (inactive) and 98% (active)	37% (inactive) and 86.8% (active)
COc1cccc2c1C(=O)c1c(O)c3c(c(O)c1C2=O)C[C@@](O)(C(=O)CO)C[C@@H]3OC1CC(N)C(O)C(C)O1 (some centres not stated)	91% (active) and 50% (inactive) and -5% (inactive)	99% (active) and 94% (active) and 0% (inactive)	92.2% (active) and 94.8% (active) and 20.2% (inactive)	41% (inactive) and 20% (inactive) and -6% (inactive)	99% (active) and 82% (active) and -16% (inactive)	93.7% (active) and 52.2% (inactive) and -26% (inactive)	53% (inactive) and 15% (inactive) and 4% (inactive)	99% (active) and 88% (active) and -2% (inactive)	94.6% (active) and 88% (active) and 5% (inactive)	25% (inactive) and 5% (inactive) and -23% (inactive)	98% (active) and 49% (inactive) and 1% (inactive)	90.5% (active) and 11.1% (inactive) and 91.5% (active)	57% (inactive) and 2% (inactive) and 22% (inactive)	98% (active) and 72% (active) and 17% (inactive)	93.7% (active) and 88.8% (active) and -40.1% (inactive)	69% (inactive) and 44% (inactive) and -8% (inactive)	98% (active) and 84% (active) and -10% (inactive)	92.8% (active) and 89.8% (active) and 46.3% (inactive)
O=C1c2ccccc2C(=O)c2c(O)c(O)cc(O)c21	97% (active)	97% (active)	88.5% (active) and 11.4% (inactive)	99% (active)	98% (active)	86.2% (active) and -3.5% (inactive)	98% (active)	97% (active)	86% (active) and 14.2% (inactive)	59% (inactive)	95% (active)	72.4% (active) and 9.2% (inactive)	98% (active)	97% (active)	86.1% (active) and -9.1% (inactive)	99% (active)	97% (active)	85.5% (active) and 25% (inactive)
O=C(c1ccccc1)C(c1ccccc1)C(O)c1ccc([N+](=O)[O-])cc1 (configuration not stated)	9% (inactive) and 2% (inactive)	89% (active) and 99% (active)	96% (active) and 98.2% (active)	13% (inactive) and -8% (inactive)	96% (active) and 99% (active)	98.4% (active) and 99.5% (active)	6% (inactive) and -14% (inactive)	94% (active) and 99% (active)	97.1% (active) and 98.8% (active)	9% (inactive) and 3% (inactive)	96% (active) and 99% (active)	94.8% (active) and 99.2% (active)	19% (inactive) and 1% (inactive)	92% (active) and 99% (active)	95.6% (active) and 98.9% (active)	11% (inactive) and 6% (inactive)	95% (active) and 99% (active)	96.7% (active) and 99.5% (active)
Cc1nnc(S(=O)(=O)c2ccc(N=Nc3c(N)nc(N)nc3N)cc2)s1	6% (inactive)	20% (inactive)	-5.45% (inactive)	8% (inactive)	-5% (inactive)	-13.2% (inactive)	-8% (inactive)	-9% (inactive)	-9.15% (inactive)	9% (inactive)	4% (inactive)	68.4% (inactive)	-1% (inactive)	7% (inactive)	-23.5% (inactive)	11% (inactive)	7% (inactive)	6.4% (inactive)
C=C(C)C(=O)Oc1ccc(NC(=O)c2ccccc2)ccc1=O	5% (inactive) and -1% (inactive)	96% (active) and 95% (active)	92.5% (active) and 96.7% (active)	2% (inactive) and 26% (inactive)	96% (active)	75.2% (active) and 83.6% (active)	7% (inactive) and 19% (inactive)	95% (active) and 98% (active)	96% (active) and 94.3% (active)	-1% (inactive) and 1% (inactive)	92% (active)	89.5% (active) and 83.8% (active)	5% (inactive) and 0% (inactive)	94% (active) and 93% (active)	89.5% (active) and 93% (active)	13% (inactive) and 6% (inactive)	98% (active)	96.8% (active) and 96.6% (active)
c1ccc(-c2conc2-c2ccccc2)cc1	-22% (inactive)	95% (active)	60.8% (inactive)	-7% (inactive)	91% (active)	19.1% (inactive)	9% (inactive)	90% (active)	31.4% (inactive)	-32% (inactive)	68% (inactive)	-2.5% (inactive)	-20% (inactive)	92% (active)	54% (inactive)	-10% (inactive)	95% (active)	71.3% (active)
COc1ccc(Oc2ccccc2N)cc1	0% (inactive)	93% (active)	83.7% (active)	-1% (inactive)	95% (active)	59.3% (inactive)	-2% (inactive)	93% (active)	69.3% (inactive)	-8% (inactive)	95% (active)	88.3% (active)	6% (inactive)	93% (active)	63.4% (inactive)	-3% (inactive)	96% (active)	90.5% (active)
Nc1nccnc1C(=O)O	-166% (inactive)	-152% (inactive)	-12.1% (inactive) and 7.75% (inactive)	-49% (inactive)	-52% (inactive)	20.9% (inactive) and 0.9% (inactive)	-63% (inactive)	-61% (inactive)	-2.45% (inactive) and 6.3% (inactive)	-59% (inactive)	-54% (inactive)	67.5% (inactive) and 5.6% (inactive)	-74% (inactive)	-75% (inactive)	18.8% (inactive) and -1.75% (inactive)	-145% (inactive)	-108% (inactive)	11.6% (inactive) and 8.25% (inactive)
O=C(O)COc1ccc(OCC(=O)O)cc1	3% (inactive)	42% (inactive)	-11.4% (inactive) and 55.8% (inactive)	-3% (inactive)	-2% (inactive)	-5.05% (inactive) and -20.9% (inactive)	-1% (inactive)	1% (inactive)	-11.5% (inactive)	1% (inactive)	-5% (inactive)	-68.3% (inactive)	1% (inactive)	4% (inactive)	-4.55% (inactive)	-3% (inactive)	1% (inactive)	0.9% (inactive) and 18.2% (inactive)
Nc1ncnc(N)c1N=O	-19% (inactive)	1% (inactive)	39% (inactive) and 21.6% (inactive)	-13% (inactive)	-3% (inactive)	32.5% (inactive) and 4.05% (inactive)	5% (inactive)	3% (inactive)	67.5% (inactive) and 35.1% (inactive)	11% (inactive)	28% (inactive)	39.3% (inactive) and 31.2% (inactive)	-2% (inactive)	54% (inactive)	62.6% (inactive) and 53.2% (inactive)	-3% (inactive)	15% (inactive)	34.5% (inactive) and 26.6% (inactive)
NC(=O)SCC(=O)NNc1ccccc1	16% (inactive)	54% (inactive)	48.1% (inactive) and 88.1% (active)	1% (inactive)	40% (inactive)	13.3% (inactive) and 39.9% (inactive)	5% (inactive)	41% (inactive)	87.8% (active)	11% (inactive)	60% (inactive)	82.2% (active)	13% (inactive)	88% (active)	86% (active)	14% (inactive)	81% (active)	51.5% (inactive) and 88.9% (active)
